Results from publication PMC7819943, “Rice protein-binding microarrays: a tool to detect cis-acting elements near promoter regions in rice”.
Whole data set: some 68,000 sequences, median “fluorescence intensity (a.u.)” near 9,100, cut for the highest 2% near 16,000. Many of the other results were omitted from the sample, so the highest values are more common in it than they were.

Target: OsWRKY34 (Oryza sativa, UniProt Q0JBA9 1-250)
Test: protein-binding microarray (RPBM); PBS, 2% BSA, 51.3 ng/ul salmon testes DNA, 50 uM zinc acetate, 200 nM TF, 25 C, 1 h; high values mean tight binding
Conditions: protein: recombinant; tags: N-terminal polyhistidine and DsRed monomer fusion (pET32a); label: CyDye5-dUTP incorporated in the synthesized complementary strand; 3' TTTTT single-stranded linker to array surface; dsDNA, one strand shown
Method in brief: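 Per-feature fluorescence intensity (arbitrary units), read on an Axon 4000B scanner, is the binding signal. Transcription factors carrying an N-terminal polyhistidine tag and DsRed fusion were expressed in E. coli BL21-CodonPlus and purified on Ni–NTA. A custom Agilent array, made double-stranded by primer extension with Cy5-dUTP and blocked with 2% BSA, was incubated with 200 nM protein in PBS, 2% BSA, salmon testes DNA and 50 µM zinc acetate at 25 °C for 1 h and then washed.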

Chain of OsWRKY34 (Q0JBA9 entry or part of it): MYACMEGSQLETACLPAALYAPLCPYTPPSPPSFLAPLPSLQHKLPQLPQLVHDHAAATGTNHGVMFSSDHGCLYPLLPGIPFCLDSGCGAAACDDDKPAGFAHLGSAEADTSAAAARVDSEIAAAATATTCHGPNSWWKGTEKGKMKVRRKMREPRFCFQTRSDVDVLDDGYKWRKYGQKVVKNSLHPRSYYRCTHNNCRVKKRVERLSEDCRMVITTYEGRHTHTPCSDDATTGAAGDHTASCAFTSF

Question: With “TGTCTCTCTTTGACATCTTGTTTCCCATAACCTAAAGATACGGAGTCACCTAGTGCAG” as the sequence, how does the binding signal read?
Answer: 8260 fluorescence intensity (a.u.)

Question: With “GCCTATCCTGCCCTCTCTACTACCACCCTTATCGATCTCTCGGAGTCACCTAGTGCAG” as the sequence, how does the binding signal read?
Answer: 8340 fluorescence intensity (a.u.)

Question: How did the binding signal turn out when “GTTACATTCTTGTTCAGTCCTCACTACTCATCCCTACAATCGGAGTCACCTAGTGCAG” was run?
Answer: 11500 fluorescence intensity (a.u.)

Question: With “AGGGTGGGTTATATTTGAGCTGGTTAGCAAAAACTATAATCGGAGTCACCTAGTGCAG” as the sequence, how does the binding signal read?
Answer: 17900 fluorescence intensity (a.u.)

Question: “TATATCTATATGCCATATCATCTGTCTATCCTTTGTAAAGCGGAGTCACCTAGTGCAG” was tested. Which binding signal did it give?
Answer: 8740 fluorescence intensity (a.u.)

Question: With “ATTTGTATTTGTTTTTTGTTTGTTAGTATTAGGGTGCTTTCGGAGTCACCTAGTGCAG” as the sequence, how does the binding signal read?
Answer: 9720 fluorescence intensity (a.u.)

Question: Which binding signal does the source give for “AACACCACGCCGCGCGCTCCACGGCAACGCAACGCAGGAACGGAGTCACCTAGTGCAG” here?
Answer: 8720 fluorescence intensity (a.u.)

Question: How did the binding signal turn out when “TGTTGTTGACTTTTAAACACATGTTTGATCATTTGTCTTACGGAGTCACCTAGTGCAG” was run?
Answer: 14600 fluorescence intensity (a.u.)

Question: “ATGTTTGACACCGTTGATTTTTTAACACATGTTTGACCGTCGGAGTCACCTAGTGCAG” was tested. Which binding signal did it give?
Answer: 9910 fluorescence intensity (a.u.)

Question: How did the binding signal turn out when “GTGTGGAGGTGGTGGGGAGTGTGAGGAGAGGGAGGGGATGCGGAGTCACCTAGTGCAG” was run?
Answer: 18000 fluorescence intensity (a.u.)

Question: “AGGTTCCGGGAGGGCGGGGTGGAGCACGAGGCGGCGGTGCCGGAGTCACCTAGTGCAG” was tested. Which binding signal did it give?
Answer: 10600 fluorescence intensity (a.u.)

Question: For “CATGTTAATTTTCTACTACAGCTTAGGTTGATGCTATGTTCGGAGTCACCTAGTGCAG”, which binding signal is on record?
Answer: 8270 fluorescence intensity (a.u.)

Question: Which binding signal does the source give for “GCTTTTCTTTGTCCATCCATCTATCTTTTTCTCCATCTTTCGGAGTCACCTAGTGCAG” here?
Answer: 8440 fluorescence intensity (a.u.)

Question: For “CCGACCCGACCCGACCACCCACCGGCGAGGCCCACTCCGTCGGAGTCACCTAGTGCAG”, which binding signal is on record?
Answer: 8620 fluorescence intensity (a.u.)

Question: With “GTGTGTGTTTTTGCAAAAGTTTTCTATAGAAAAGTTACATCGGAGTCACCTAGTGCAG” as the sequence, how does the binding signal read?
Answer: 8210 fluorescence intensity (a.u.)

Question: How did the binding signal turn out when “TCCCTAAATATATGACGTTGTTGACTTTTTAAAACATTTTCGGAGTCACCTAGTGCAG” was run?
Answer: 11200 fluorescence intensity (a.u.)

Question: “TCCTCTTCTTCTTCTTCTTCTTCTCGTGGGTGCAAGAAGCCGGAGTCACCTAGTGCAG” was tested. Which binding signal did it give?
Answer: 8380 fluorescence intensity (a.u.)

Question: Which binding signal does the source give for “TGTATGTGTGGTGTGTGTTCATGTGCATCCTGAATTTTACCGGAGTCACCTAGTGCAG” here?
Answer: 14200 fluorescence intensity (a.u.)

Question: With “ATTTCTAAATATTTGACGTCGTTGACTTTTTTAAACATGTCGGAGTCACCTAGTGCAG” as the sequence, how does the binding signal read?
Answer: 26800 fluorescence intensity (a.u.)

Question: How did the binding signal turn out when “CACCAAGCAGTCCCCTGTGTTCATCTTCTGAAGTCTGATTCGGAGTCACCTAGTGCAG” was run?
Answer: 8360 fluorescence intensity (a.u.)

Question: For “GAACTTTTCCTGGATGGTGATCCTTCTTTTGGCCTTCTTTCGGAGTCACCTAGTGCAG”, which binding signal is on record?
Answer: 10500 fluorescence intensity (a.u.)

Question: With “GCCGGCCTGGGAGGCCGAAGGTTGGGGATGACAGGTGGGGCGGAGTCACCTAGTGCAG” as the sequence, how does the binding signal read?
Answer: 8920 fluorescence intensity (a.u.)

Question: Which binding signal does the source give for “ACAATGGCACGGTCTACAAAATATATTTTTGACCTTATTTCGGAGTCACCTAGTGCAG” here?
Answer: 8440 fluorescence intensity (a.u.)

Question: Which binding signal does the source give for “TTGGTTTGGTTGCTCCTCGCGCTGTTATTGGTTGCTCCTCCGGAGTCACCTAGTGCAG” here?
Answer: 19900 fluorescence intensity (a.u.)

Question: “GGTCCGGCGGAAGTAGGGGCGGAAGTGCGGGCGGGAGATGCGGAGTCACCTAGTGCAG” was tested. Which binding signal did it give?
Answer: 9700 fluorescence intensity (a.u.)

Question: How did the binding signal turn out when “TTTTGCTACAGTGCTCGGATATATCTGGGACGTCCATTTTCGGAGTCACCTAGTGCAG” was run?
Answer: 10200 fluorescence intensity (a.u.)

Question: With “TGGGTGGGGATGAAGTGTGGAAGTGGCATATCTTTATCCACGGAGTCACCTAGTGCAG” as the sequence, how does the binding signal read?
Answer: 8320 fluorescence intensity (a.u.)

Question: With “TGCACCTGGCCGCGTTGACCGTTCGAAATGTATATATTCCCGGAGTCACCTAGTGCAG” as the sequence, how does the binding signal read?
Answer: 19600 fluorescence intensity (a.u.)

Question: Which binding signal does the source give for “AAGAATTTTGCTTTGGTTCAACCTTTTTTCTCTTCTTTCTCGGAGTCACCTAGTGCAG” here?
Answer: 11300 fluorescence intensity (a.u.)

Question: For “TATCTAATAATTGGATGGTTACAACCAAATACTTCTACATCGGAGTCACCTAGTGCAG”, which binding signal is on record?
Answer: 9870 fluorescence intensity (a.u.)

Question: With “CCTCGGCCTATAGTGTTGGGTTTGGGTGTTGGTTTTTCCCCGGAGTCACCTAGTGCAG” as the sequence, how does the binding signal read?
Answer: 15600 fluorescence intensity (a.u.)

Question: With “CTGTTACTTCACAGTTATTTTTGTTGGGTGGGGACGTGGGCGGAGTCACCTAGTGCAG” as the sequence, how does the binding signal read?
Answer: 12600 fluorescence intensity (a.u.)

Question: Which binding signal does the source give for “TAGCTACCTAAGCTTAGCTCACATTCTTCTCGCTTTCTCACGGAGTCACCTAGTGCAG” here?
Answer: 12000 fluorescence intensity (a.u.)

Question: For “CCCCATCAACCTCCTCTTCTTCTTCGCCTCGTCTCGTCTTCGGAGTCACCTAGTGCAG”, which binding signal is on record?
Answer: 9670 fluorescence intensity (a.u.)

Question: How did the binding signal turn out when “CTTTTGCACTCGAGATATTTCATCAGTTCTTGCCATTTCACGGAGTCACCTAGTGCAG” was run?
Answer: 16500 fluorescence intensity (a.u.)

Question: “CTTTCCTGTACTATTTTACTGTCCGATTTACAACATGTGACGGAGTCACCTAGTGCAG” was tested. Which binding signal did it give?
Answer: 12900 fluorescence intensity (a.u.)

Question: “TTAATGTATGACGCCGTTGACTTTTTAATCAACGTTTGACCGGAGTCACCTAGTGCAG” was tested. Which binding signal did it give?
Answer: 25900 fluorescence intensity (a.u.)

Question: For “AAATCTTGGGTTTATGTGGGCGACGATGTCGGTTTGGAAACGGAGTCACCTAGTGCAG”, which binding signal is on record?
Answer: 8060 fluorescence intensity (a.u.)

Question: How did the binding signal turn out when “GAATTAAACTTTGCATGGTTTCTGTTTGGTCAAACTTCTCCGGAGTCACCTAGTGCAG” was run?
Answer: 9130 fluorescence intensity (a.u.)

Question: For “ATTGAAACATGATCCGAGTCATAGCCTGACTGGAATTCTTCGGAGTCACCTAGTGCAG”, which binding signal is on record?
Answer: 9120 fluorescence intensity (a.u.)

Question: With “TTGACCAACGTTTAACCATTCGTTTCATTTAATTTTTTTTCGGAGTCACCTAGTGCAG” as the sequence, how does the binding signal read?
Answer: 10800 fluorescence intensity (a.u.)

Question: How did the binding signal turn out when “AAATTTAAAGTAATTTGACTTTGAAAGTCAAAACTTGTAACGGAGTCACCTAGTGCAG” was run?
Answer: 8600 fluorescence intensity (a.u.)

Question: How did the binding signal turn out when “CGGCGCGCCGTGATTGTGCCTGATTGGGGTGGGGTTGGGGCGGAGTCACCTAGTGCAG” was run?
Answer: 25300 fluorescence intensity (a.u.)

Question: For “CTTTTTTTTGATTTTTTTTATTTGTGGTTTGGATGTTTTTCGGAGTCACCTAGTGCAG”, which binding signal is on record?
Answer: 9280 fluorescence intensity (a.u.)

Question: For “TACGAGGAGGGCCCATGCGTCGGTGGGTAGGGTGAAAAGACGGAGTCACCTAGTGCAG”, which binding signal is on record?
Answer: 8690 fluorescence intensity (a.u.)
